# Experimental data reported in ChEMBL document CHEMBL3988442, “University of Dundee, Small-Polar-MMV Screening Library” (2021).
# Hit rate of the full screen: of about 66,000 compounds, about 960 (1.5%) showed an effect of 50% or more. The entries come from a sample that favours strong results as a whole.
# System: Trypanosoma brucei
# Assay: Trypanosoma brucei 72 hour study
# Format: functional, organism-based
# Parameters: scale not given: in the data most compounds retested in dose-response had high values
compound,measurement,setting,value
COCCOc1cccc(CNCc2c(C)nn(C)c2N(C)C)c1,Percent Effect,10 µM,-49.16%
Cc1nc(C)n(CC2CCCN(c3ncnc4ccccc34)C2)n1 (configuration not stated),Percent Effect,"30.3 µM, […]",12.87%
Cc1nc(C)n(CC2CN(c3ncnc4[nH]ccc34)CCO2)n1 (configuration not stated),Percent Effect,"30 µM, 30.03 µM",20.56%
Cc1nc(C)n(CC2CCCN(c3ncnc4[nH]ccc34)C2)n1 (configuration not stated),Percent Effect,"30 µM, 30.03 µM",50.76%
CC(C)NC(=O)[C@@]12CCO[C@@H]1CCN(Cc1ccco1)C2.O=C(O)C(F)(F)F,Percent Effect,"30.3 µM, […]",-46.6%
COc1cc(C)c(-c2ccc(F)c3c2OC(CN)C3)cc1C (configuration not stated),Percent Effect,"30 µM, 30.03 µM",-14.37%
CCN1CCn2c(C)cnc2C12CCN(C(=O)N(C)C)CC2.O=C(O)C(F)(F)F.O=C(O)C(F)(F)F,Percent Effect,"30.3 µM, […]",-17.98%
CC(C)(C)c1cnc(CN2CCCCC2Cn2cccn2)o1 (configuration not stated),Percent Effect,"30.3 µM, […]",-24.92%
same,Percent Effect,"10 mM, 10 mM as filed; unlikely as a test dose",-80.62%
CC(C)(C)c1cnc(CN2CCC[C@H]2CO)o1,Percent Effect,"30 µM, 30.03 µM",19.26%
CCC1CCCCN1Cc1ncc(C(C)(C)C)o1 (configuration not stated),Percent Effect,"30.3 µM, […]",100.3%
same,Percent Effect,"10 mM, 10 mM as filed; unlikely as a test dose",-33.47%
Cc1nc(C)n(CC2CCCN2Cc2ncc(C(C)(C)C)o2)n1 (configuration not stated),Percent Effect,"30.3 µM, […]",101.7%
same,Percent Effect,"10 mM, 10 mM as filed; unlikely as a test dose",-27.43%
Cc1cc(C)n(CC2CCCN2Cc2ncc(C(C)(C)C)o2)n1 (configuration not stated),Percent Effect,"30.3 µM, […]",1.727%
same,Percent Effect,"10 mM, 10 mM as filed; unlikely as a test dose",-8.311%
Cc1nc(C)n(CC2CCCCN2Cc2ncc(C(C)(C)C)o2)n1 (configuration not stated),Percent Effect,"30 µM, 30.03 µM",13.64%
CCn1ccnc1CN1CCCC(CO)(Cc2cccc(OC)c2)C1 (configuration not stated),Percent Effect,"30 µM, 30.03 µM",-22.09%
CNC(=O)COC1COC2(CCN(Cc3cccnc3OC)CC2)C1.O=C(O)C(F)(F)F (configuration not stated),Percent Effect,"30.3 µM, […]",-30.72%
COc1cccc(-c2cnc(C3CCNCC3)cn2)c1,Percent Effect,"30.3 µM, […]",-29.22%
Cl.c1nnc(Nc2cncc(C3CCCN3)n2)s1 (configuration not stated),Percent Effect,"30.3 µM, […]",-8.347%
Cn1cc(CN2CCC(F)(F)C3(CCN(c4ncc(F)cn4)C3)C2)cn1.O=C(O)C(F)(F)F (configuration not stated),Percent Effect,"30.3 µM, […]",-7.399%
CCN(C)c1ncnc2c1CCN(C(=O)Cc1ccccn1)CC2.O=C(O)C(F)(F)F,Percent Effect,"30 µM, 30.03 µM",-43.42%
C[C@@H]1CN(C2CCN(Cc3nn(C)c4cccc(Cl)c34)CC2)C[C@H](C)O1,Percent Effect,"30.3 µM, […]",10.53%
O=C(O)c1cc(-c2ccn(CC3CC3)n2)n2ccccc12,Percent Effect,"30.3 µM, […]",-1.96%
NC(=O)NCC1CCCCN1C(=O)c1cccc(Cl)c1 (configuration not stated),Percent Effect,"30.3 µM, […]",-13.75%
CCn1ccnc1CN1CCCC1C(=O)Nc1nccs1 (configuration not stated),Percent Effect,"30.3 µM, […]",4.608%
CC1=CC[C@@H]2CN(C(=O)c3ccc(-c4cc[nH]n4)cc3)C[C@@H]2C1,Percent Effect,"30 µM, 30.03 µM",55.2%
Cc1cc(CN2CCC(c3nccn3C(C)C)CC2)ccc1F,Percent Effect,"30 µM, 30.03 µM",-24.52%
N#Cc1cn(C2CC2)c(=O)n(Cc2cc(-c3cccs3)on2)c1=O,Percent Effect,"30.3 µM, […]",-130.2%
C=C1C(C)(C)[C@H]2CC[C@]1(C(=O)N1CCC(Cn3cc(CO)nn3)CC1)C2,Percent Effect,"30 µM, 30.03 µM",-32.31%
CCOCC1CN(Cc2nccs2)Cc2nn(CC3CC3)cc21.O=C(O)C(F)(F)F (configuration not stated),Percent Effect,"30 µM, 30.03 µM",-7.531%
O=C(O)C(F)(F)F.O=C1COC2(CCN(CC3CC3)CC2)CN1c1ccsc1,Percent Effect,"30.3 µM, […]",-336%
O=C(O)C(F)(F)F.O=C1N(CC2CC2)CCC12CCN(c1ncccn1)CC2,Percent Effect,"30.3 µM, […]",-19.41%
Cc1cc(N2C[C@H](C3CC3)[C@@H](N)C2)nc(N2CCCCC2)n1,Percent Effect,"30 µM, 30.03 µM",-8.75%
Cl.c1cc(CC2CCCNC2)nc(NCCc2cnccn2)c1 (configuration not stated),Percent Effect,"30.3 µM, […]",-1.325%
O=C1N[C@H]2OCCC[C@H]2[C@H](c2ccccc2)N1,Percent Effect,"30 µM, 30.03 µM",-11.46%
c1nc(N2CCc3[nH]cnc3C2)c2cc[nH]c2n1,Percent Effect,"30 µM, 30.03 µM",75.2%
COc1cccc(O[C@H]2CCN(c3nc(C)cc(C)n3)CC[C@@H]2O)c1,Percent Effect,"30.3 µM, […]",-10.89%
COc1ccc(N2CCN(C(=O)[C@H]3[C@@H]4CNC[C@@H]43)CC2(C)C)cc1,Percent Effect,"30 µM, 30.03 µM",-58.92%
CCc1ncc(CN2CCOC(Cc3cccc(F)c3)C2)cn1 (configuration not stated),Percent Effect,"30.3 µM, […]",-57.81%
Cc1ccc(N2CCC(c3[nH]ncc3Cc3ccccc3)CC2)nn1,Percent Effect,"30 µM, 30.03 µM",58.22%
Cc1c(Br)cc2c(c1C)OCC(N(C)C)C2=O (configuration not stated),Percent Effect,"30.3 µM, […]",0.8254%
Cc1nc(Cc2ccc(F)cc2)cc(C2COCCN2)n1.Cl (configuration not stated),Percent Effect,"30.3 µM, […]",101%
COC1CCN(C(=O)Cc2csc(-c3ncccn3)n2)CC1,Percent Effect,"30 µM, 30.03 µM",9.896%
Cc1cccc(OCC2CCCN(C(=O)CN(C)C3CCNCC3)C2)c1 (configuration not stated),Percent Effect,"30 µM, 30.03 µM",6.222%
Cc1ccccc1OCC1CCCN(C(=O)CN(C)C2CCNCC2)C1 (configuration not stated),Percent Effect,"30 µM, 30.03 µM",59.87%
COCCNCc1cc2c(C)cc(C)cc2n2c(=O)n(C)nc12,Percent Effect,"30.3 µM, […]",39.03%
Cc1nc(N2CCCC(N3CCCC3)C2)c2cnn(C)c2n1 (configuration not stated),Percent Effect,"30 µM, 30.03 µM",50.19%
COCc1cc(CNC(=O)c2cc(NC(C)=O)ccc2Cl)n[nH]1,Percent Effect,"30 µM, 30.03 µM",-15.93%
CCN1CCN(c2ccccc2NC(=O)NCc2ccon2)CC1,Percent Effect,"30.3 µM, […]",-63.99%
CCCn1cc(-c2cc(-c3c[nH]cn3)c(C#N)c(N)n2)c(C)n1,Percent Effect,"30 µM, 30.03 µM",58.89%
O=C(Nc1ccncc1)N(CCO)Cc1ccsc1,Percent Effect,"30.3 µM, […]",7.021%
COc1ccc(-c2c[nH]c([C@@H]3COCCN3)n2)cc1,Percent Effect,"30 µM, 30.03 µM",-38.08%
CCc1cc(CNC(=O)c2cc(NC(=O)C(C)C)ccc2Cl)[nH]n1,Percent Effect,"30.3 µM, […]",61.59%
Cl.c1cc(NCc2ccncc2)nc(C2CCCNC2)c1 (configuration not stated),Percent Effect,"30.3 µM, […]",-1.5%
Cc1sc2c(C3CCNCC3)nc(Nc3cccc(F)c3)n2c1C.Cl,Percent Effect,"30.3 µM, […]",99.26%
FC1(F)CCN(Cc2ccncc2)CC12CCN(c1cnccn1)C2.O=C(O)C(F)(F)F.O=C(O)C(F)(F)F.O=C(O)C(F)(F)F (configuration not stated),Percent Effect,"30.3 µM, […]",6.608%
Cc1noc(C)c1CN1CCN(Cc2ccncc2)c2ncccc2C1.O=C(O)C(F)(F)F.O=C(O)C(F)(F)F.O=C(O)C(F)(F)F,Percent Effect,"30 µM, 30.03 µM",43.91%
CCS(=O)(=O)N1Cc2ccccc2CC1C(=O)OCc1c(C)noc1C (configuration not stated),Percent Effect,"30 µM, 30.03 µM",-54.09%
Cc1occc1C(=O)N1CCO[C@H]2[C@@H](Oc3ccccn3)CC[C@@H]21.O=C(O)C(F)(F)F,Percent Effect,"30 µM, 30.03 µM",26.48%
Cc1nn(C)c(C)c1-c1cc(-c2cnn(C)c2C2CC2)c(C#N)c(N)n1,Percent Effect,"30.3 µM, […]",20.75%
